What follows are molecules tested against Solute carrier family 2, facilitated glucose transporter member 1 (Homo sapiens) (UniProt P11166) (assay: ST_JUDE_LEISH: Cytotoxicity at 2uM final concentration against transgenic Leishmania Mexicana promastigotes LmGLUT1 that are glucose transport deficient and complemented with the human glucose transporter GLUT1. Activity is measured by DNA content using SYBR green in vitro).
Type: functional

Solute carrier family 2, facilitated glucose transporter member 1 (Homo sapiens), sequence (P11166 whole entry): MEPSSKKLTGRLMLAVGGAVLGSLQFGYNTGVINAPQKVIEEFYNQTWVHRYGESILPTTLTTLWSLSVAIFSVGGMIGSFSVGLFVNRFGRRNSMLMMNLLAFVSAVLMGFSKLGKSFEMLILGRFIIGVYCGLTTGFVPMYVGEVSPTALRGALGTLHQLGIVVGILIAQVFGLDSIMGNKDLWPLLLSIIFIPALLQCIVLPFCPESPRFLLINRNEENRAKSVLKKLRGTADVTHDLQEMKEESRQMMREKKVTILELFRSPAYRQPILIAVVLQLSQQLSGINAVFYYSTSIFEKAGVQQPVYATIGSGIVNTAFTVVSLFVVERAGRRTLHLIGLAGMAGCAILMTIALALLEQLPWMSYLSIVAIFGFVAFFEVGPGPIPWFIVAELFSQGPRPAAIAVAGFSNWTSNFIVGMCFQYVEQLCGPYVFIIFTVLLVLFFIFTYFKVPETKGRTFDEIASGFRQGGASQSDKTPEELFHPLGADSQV

Compound | inhibition [%]
CC(C)NCc1ccc(-c2ccc(NC(=O)c3cccc(C#N)c3)cc2)cc1 | 1.38
CSc1ccccc1NC(=S)NC1CCN(CCCCCNC(=O)/C=C/c2ccc(Cl)c(Cl)c2)CC1 | 4.66
COc1ccc(S(=O)(=O)N2CCC3(CC2)OCC(=O)NC3c2ccc(Cl)c(Cl)c2)cc1 (stereo not drawn) | 2.93
O=C(Cc1ccc(NC(=O)c2ccc(O)c(-c3ccc(Cl)c(Cl)c3)c2)cc1)NCc1cccc(C(F)(F)F)c1 | 2.33
O=C(NCCNc1ccnc(NCc2ccc(F)cc2)n1)c1cc2ccccc2s1 | 4.76
CN1CCC(NCc2ccc(-c3ccc(S(=O)(=O)NCc4ccccc4)c(F)c3)cc2)CC1 | 12.7
O=c1cc(NCCC(CNCc2ccoc2)NCc2cc(Br)cc(Br)c2)[nH]c2ccccc12 (stereo not drawn) | 6.77
CC(C)(C)c1ccc(CN2CCC(CNC(=O)c3cc(-c4cccc(Cl)c4)cs3)C2)cc1 (stereo not drawn) | 16.7
O=[N+]([O-])c1ccc(Oc2ccccc2CNCC2CCN(CC3CCCCC3)CC2)cc1 | 13.6
O=C(Nc1ccc2[nH]c(-c3ccccc3)nc2c1)c1cc(-c2ccc3c(c2)OCCO3)n[nH]1 | 12.2
N#Cc1ccc(-c2ccc(C(=O)NCCCCN3CCC(c4ccncc4)CC3)cc2)cc1 | 1.06
CC(C)C(=O)n1ncc2c3c(N)nc(N)nc3ccc21 | -0.81
COc1ccc(CN2CCN(Cc3cc(Cl)ccc3O)CC2CCO)c(C)c1C (stereo not drawn) | -1.12
CN1CCCN(Cc2ccc(-c3cccc(NC(=O)c4ccc(Cl)cc4)c3)cc2)CC1 | 3.92
N#Cc1ccc(CN2CCC(Oc3ccc(NC(=O)c4ccco4)cc3Cl)CC2)cc1 | 0.38
CCCCNc1ccc(C(=O)NC2CCN(C[C@H](O)c3ccnc4ccc(OC)cc34)CC2)cc1 | 9.46
COc1c(C2CCN(CCCCNC(=O)c3cc(-c4ccc(C#N)cc4)n[nH]3)CC2)ccc2c1CCCC2 | -0.72
Fc1cccc(COc2ccc(Nc3ncnc4cc(/C=C/[C@@H]5CCCN5)sc34)cc2Cl)c1 | 5.81
O=C(NCc1ccccc1)NC1CCN(c2ccnc3cc(Cl)ccc23)C1 (stereo not drawn) | -2.48
CC(CN1CCN(C)CC1)C(=O)Nc1ccc(-c2cccc(-c3nc4ccccc4[nH]3)c2)cc1 (stereo not drawn) | 2.41

Compound | inhibition [%]
CCC(C)NC(=O)Cn1c2ncccc2c(=O)n1-c1ccc(C)cc1 (stereo not drawn) | 5.25
CCC1CCc2cc(N)cc(-c3nc4c(c(C)nn4CC)c(=O)[nH]3)c2O1 (stereo not drawn) | 5.2
CNCCNCc1cccc(-c2cccc(-c3nc4cc(C(F)(F)F)ccc4[nH]3)c2)c1 | 2.15
CCc1cn2c3c(cc(C(=O)N[C@@H](Cc4cccc(F)c4)[C@H](O)CNC4CC4)cc13)N(C)S(=O)(=O)CC2 | 2.18
O=C(NC1CCCCC1)N(Cc1cccc(-c2cccc(CNC3CCCC3)c2)c1)C1CCN(Cc2ccccc2)CC1 | 8.95
Cc1cccc(C(=O)Nc2ccnc(N(C)CCCN(C)Cc3cccc(C#N)c3)c2)c1 | 5.76
CN1CCCC(CN2CCN(Cc3cccc(-c4cccc(-c5nc6ccccc6[nH]5)c4)c3)CC2)C1 (stereo not drawn) | 1.59
Fc1ccc(NC(S)=NN=Cc2ccccn2)cc1 | 4.22
N#Cc1ccc2c(c1)CN(CCC1CCC(NC(=O)c3cc4cc(OC(F)(F)F)ccc4[nH]3)CC1)CC2 (stereo not drawn) | 3.11
Cc1ccc2c(c1)NCC21CCN(C[C@@H](O)C2CCN(c3ccnc(Cl)c3)CC2)CC1C (stereo partly drawn) | 0.9
CCC[C@@H]([C@@H](CC(C)C)C(=O)N[C@@H](CCCCNC(=O)c1cccc(OC)c1)C(=O)Nc1nccs1)N(O)C=O | 8.94
CN(CCN)Cc1ccc(-c2ccc(-c3nc4cc(C(F)(F)F)ccc4[nH]3)s2)cc1 | 15.1
N#Cc1ccc2c(c1)CCN(CCC1CCC(NC(=O)c3ccc(-c4ccccn4)s3)CC1)CC2 (stereo not drawn) | 13.3
CCCOc1cc(O)c(-c2[nH]nc(C)c2Oc2ccccc2)cc1CC | 1.25
CC(C)(C)c1ccc(CNC(=O)/C=C/c2ccc(-c3nc4cc(C(C)(C)C)ccc4[nH]3)cc2)cc1 | 2.35
COc1ccc(C2C(C(=O)Nc3cc(Cl)c(OC)cc3OC)c3ccccc3C(=O)N2C)cc1 (stereo not drawn) | 0.28
N=C(N)NN=CC(=O)Nc1ccc(Cl)c(C(F)(F)F)c1 | 8.87
CC1=C(C(=O)Nc2cc3cn[nH]c3cc2F)C(c2cccc(NS(C)(=O)=O)c2)CC(=O)N1 (stereo not drawn) | 2.54
Cc1cc(N[C@@H](CC(C)C)C(=O)NCCc2ccccc2)nc(Nc2ccccc2)n1 | 4.26

Each molecule was assayed against Hexose transporter 1 (Plasmodium falciparum) (UniProt O97467) (assay: ST_JUDE_LEISH: Cytotoxicity at 2uM final concentration against transgenic Leishmania Mexicana promastigotes LmPfHT that are glucose transport deficient and complemented with the Plasmodium falciparum hexose transporter. Activity is measured by DNA content using SYBR green in vitro).
Type: functional

Compound | inhibition [%]
CC(C)NCc1ccc(-c2ccc(NC(=O)c3cccc(C#N)c3)cc2)cc1 | 1.38
CSc1ccccc1NC(=S)NC1CCN(CCCCCNC(=O)/C=C/c2ccc(Cl)c(Cl)c2)CC1 | 4.89
COc1ccc(S(=O)(=O)N2CCC3(CC2)OCC(=O)NC3c2ccc(Cl)c(Cl)c2)cc1 (stereo not drawn) | 1.47
O=C(Cc1ccc(NC(=O)c2ccc(O)c(-c3ccc(Cl)c(Cl)c3)c2)cc1)NCc1cccc(C(F)(F)F)c1 | 2.65
O=C(NCCNc1ccnc(NCc2ccc(F)cc2)n1)c1cc2ccccc2s1 | 4.26
CN1CCC(NCc2ccc(-c3ccc(S(=O)(=O)NCc4ccccc4)c(F)c3)cc2)CC1 | 13.2
O=c1cc(NCCC(CNCc2ccoc2)NCc2cc(Br)cc(Br)c2)[nH]c2ccccc12 (stereo not drawn) | 6.66
CC(C)(C)c1ccc(CN2CCC(CNC(=O)c3cc(-c4cccc(Cl)c4)cs3)C2)cc1 (stereo not drawn) | 3.66
O=[N+]([O-])c1ccc(Oc2ccccc2CNCC2CCN(CC3CCCCC3)CC2)cc1 | 15.7
O=C(Nc1ccc2[nH]c(-c3ccccc3)nc2c1)c1cc(-c2ccc3c(c2)OCCO3)n[nH]1 | 11.6
N#Cc1ccc(-c2ccc(C(=O)NCCCCN3CCC(c4ccncc4)CC3)cc2)cc1 | 1.16
CC(C)C(=O)n1ncc2c3c(N)nc(N)nc3ccc21 | -1.08
COc1ccc(CN2CCN(Cc3cc(Cl)ccc3O)CC2CCO)c(C)c1C (stereo not drawn) | 0.94
CN1CCCN(Cc2ccc(-c3cccc(NC(=O)c4ccc(Cl)cc4)c3)cc2)CC1 | 0.88
N#Cc1ccc(CN2CCC(Oc3ccc(NC(=O)c4ccco4)cc3Cl)CC2)cc1 | 1.94
CCCCNc1ccc(C(=O)NC2CCN(C[C@H](O)c3ccnc4ccc(OC)cc34)CC2)cc1 | 11.8
COc1c(C2CCN(CCCCNC(=O)c3cc(-c4ccc(C#N)cc4)n[nH]3)CC2)ccc2c1CCCC2 | 0.62
Fc1cccc(COc2ccc(Nc3ncnc4cc(/C=C/[C@@H]5CCCN5)sc34)cc2Cl)c1 | 0.95
O=C(NCc1ccccc1)NC1CCN(c2ccnc3cc(Cl)ccc23)C1 (stereo not drawn) | 0.99
CC(CN1CCN(C)CC1)C(=O)Nc1ccc(-c2cccc(-c3nc4ccccc4[nH]3)c2)cc1 (stereo not drawn) | 1.7

Compound | inhibition [%]
CCC(C)NC(=O)Cn1c2ncccc2c(=O)n1-c1ccc(C)cc1 (stereo not drawn) | 4.88
CCC1CCc2cc(N)cc(-c3nc4c(c(C)nn4CC)c(=O)[nH]3)c2O1 (stereo not drawn) | 4.15
CNCCNCc1cccc(-c2cccc(-c3nc4cc(C(F)(F)F)ccc4[nH]3)c2)c1 | 1.32
CCc1cn2c3c(cc(C(=O)N[C@@H](Cc4cccc(F)c4)[C@H](O)CNC4CC4)cc13)N(C)S(=O)(=O)CC2 | 3.5
O=C(NC1CCCCC1)N(Cc1cccc(-c2cccc(CNC3CCCC3)c2)c1)C1CCN(Cc2ccccc2)CC1 | 6.23
Cc1cccc(C(=O)Nc2ccnc(N(C)CCCN(C)Cc3cccc(C#N)c3)c2)c1 | 4.86
CN1CCCC(CN2CCN(Cc3cccc(-c4cccc(-c5nc6ccccc6[nH]5)c4)c3)CC2)C1 (stereo not drawn) | 2.2
Fc1ccc(NC(S)=NN=Cc2ccccn2)cc1 | 2.09
N#Cc1ccc2c(c1)CN(CCC1CCC(NC(=O)c3cc4cc(OC(F)(F)F)ccc4[nH]3)CC1)CC2 (stereo not drawn) | 2.72
Cc1ccc2c(c1)NCC21CCN(C[C@@H](O)C2CCN(c3ccnc(Cl)c3)CC2)CC1C (stereo partly drawn) | 3.08
CCC[C@@H]([C@@H](CC(C)C)C(=O)N[C@@H](CCCCNC(=O)c1cccc(OC)c1)C(=O)Nc1nccs1)N(O)C=O | 10.2
CN(CCN)Cc1ccc(-c2ccc(-c3nc4cc(C(F)(F)F)ccc4[nH]3)s2)cc1 | 14.8
N#Cc1ccc2c(c1)CCN(CCC1CCC(NC(=O)c3ccc(-c4ccccn4)s3)CC1)CC2 (stereo not drawn) | 9.45
CCCOc1cc(O)c(-c2[nH]nc(C)c2Oc2ccccc2)cc1CC | -0.1
CC(C)(C)c1ccc(CNC(=O)/C=C/c2ccc(-c3nc4cc(C(C)(C)C)ccc4[nH]3)cc2)cc1 | 3.4
COc1ccc(C2C(C(=O)Nc3cc(Cl)c(OC)cc3OC)c3ccccc3C(=O)N2C)cc1 (stereo not drawn) | 1.49
N=C(N)NN=CC(=O)Nc1ccc(Cl)c(C(F)(F)F)c1 | 7.04
CC1=C(C(=O)Nc2cc3cn[nH]c3cc2F)C(c2cccc(NS(C)(=O)=O)c2)CC(=O)N1 (stereo not drawn) | 1.97
Cc1cc(N[C@@H](CC(C)C)C(=O)NCCc2ccccc2)nc(Nc2ccccc2)n1 | 5.37
